target: Rho-associated protein kinase 1 (Homo sapiens) (UniProt Q13464); conditions: at 10 µM
Sequence (Q13464 2-1354 limits assumed): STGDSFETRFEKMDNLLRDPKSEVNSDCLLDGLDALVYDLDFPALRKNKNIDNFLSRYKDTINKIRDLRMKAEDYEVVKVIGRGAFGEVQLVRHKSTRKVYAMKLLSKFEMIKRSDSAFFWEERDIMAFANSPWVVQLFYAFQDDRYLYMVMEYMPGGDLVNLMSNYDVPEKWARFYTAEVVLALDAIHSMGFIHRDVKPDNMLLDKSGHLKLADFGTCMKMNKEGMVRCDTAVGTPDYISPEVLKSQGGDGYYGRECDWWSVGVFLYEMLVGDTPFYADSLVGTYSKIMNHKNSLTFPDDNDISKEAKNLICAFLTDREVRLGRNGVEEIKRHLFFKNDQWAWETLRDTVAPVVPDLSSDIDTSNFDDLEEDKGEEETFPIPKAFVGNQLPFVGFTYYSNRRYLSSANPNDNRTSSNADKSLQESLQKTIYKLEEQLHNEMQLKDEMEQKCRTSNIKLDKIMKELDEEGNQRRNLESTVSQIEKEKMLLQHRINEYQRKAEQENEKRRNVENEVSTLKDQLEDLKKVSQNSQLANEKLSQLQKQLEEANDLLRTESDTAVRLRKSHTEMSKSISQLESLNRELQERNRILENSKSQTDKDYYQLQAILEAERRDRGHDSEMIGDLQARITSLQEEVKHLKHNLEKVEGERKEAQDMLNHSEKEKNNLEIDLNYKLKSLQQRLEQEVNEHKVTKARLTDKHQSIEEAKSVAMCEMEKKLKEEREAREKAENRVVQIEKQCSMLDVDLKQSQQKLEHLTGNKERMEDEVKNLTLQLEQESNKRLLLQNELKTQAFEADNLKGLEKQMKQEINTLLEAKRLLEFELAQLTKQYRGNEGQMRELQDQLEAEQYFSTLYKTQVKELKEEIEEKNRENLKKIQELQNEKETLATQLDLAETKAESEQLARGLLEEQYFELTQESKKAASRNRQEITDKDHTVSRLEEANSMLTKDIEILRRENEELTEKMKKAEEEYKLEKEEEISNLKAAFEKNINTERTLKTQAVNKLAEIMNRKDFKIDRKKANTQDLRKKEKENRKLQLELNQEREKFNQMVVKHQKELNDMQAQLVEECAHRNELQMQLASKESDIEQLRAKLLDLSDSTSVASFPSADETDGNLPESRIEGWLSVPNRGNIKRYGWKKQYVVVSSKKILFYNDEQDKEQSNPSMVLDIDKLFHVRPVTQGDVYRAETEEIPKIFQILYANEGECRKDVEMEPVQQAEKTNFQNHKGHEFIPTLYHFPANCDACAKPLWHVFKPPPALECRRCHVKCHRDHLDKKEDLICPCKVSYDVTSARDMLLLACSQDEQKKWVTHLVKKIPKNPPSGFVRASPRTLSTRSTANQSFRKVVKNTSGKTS

SMILES | residual activity [%]
CC(C)(C)c1cc(C=C(C#N)C#N)cc(Br)c1O | 82
CC(C)[C@H](CO)Nc1nc(Nc2cccc(Cl)c2)c2ncn(C(C)C)c2n1 | 96
COC(=O)[C@@]1(O)C[C@H]2O[C@]1(C)n1c3ccccc3c3c4c(c5c6ccccc6n2c5c31)C(=O)NC4 | 12
O=C1c2ccccc2-c2nc3nnnn3nc21 | 117
COc1cc2ncnc(Nc3ccc(OCc4ccccc4)cc3)c2cc1OC | 96
O=c1[nH]c2ccccc2n1C1CCN(Cc2ccc(-c3nc4cc5[nH]cnc5cc4nc3-c3ccccc3)cc2)CC1 | 119
CCn1cnc2c(Nc3cccc(Cl)c3)nc(N[C@@H]3CCCC[C@@H]3N)nc21 | 84
CCc1nc(-c2ccc(OC)cc2)[nH]c1-c1ccncc1 | 106
C[S+]([O-])c1ccc(-c2nc(-c3ccc(F)cc3)c(-c3ccncc3)[nH]2)cc1 (centres undefined) | 74
O=C1Nc2ccc3ncsc3c2/C1=C/c1c[nH]cn1 | 23
O=C1NC(=O)c2c1c1c3ccccc3n3c1c1c2c2ccccc2n1C1CCC3O1 | 95
COc1cc(OC)c(/C=C2\C(=O)Nc3ccccc32)c(OC)c1 | 126
COc1ccc2c(c[n+](C)c3c4cc5c(cc4ccc23)OCO5)c1OC | 120
O=[N+]([O-])/C=C/c1ccc2c(c1)OCO2 | 109

target: Rho-associated protein kinase 2 (Homo sapiens) (UniProt O75116); conditions: at 1 µM
Sequence (O75116 whole entry, looked up): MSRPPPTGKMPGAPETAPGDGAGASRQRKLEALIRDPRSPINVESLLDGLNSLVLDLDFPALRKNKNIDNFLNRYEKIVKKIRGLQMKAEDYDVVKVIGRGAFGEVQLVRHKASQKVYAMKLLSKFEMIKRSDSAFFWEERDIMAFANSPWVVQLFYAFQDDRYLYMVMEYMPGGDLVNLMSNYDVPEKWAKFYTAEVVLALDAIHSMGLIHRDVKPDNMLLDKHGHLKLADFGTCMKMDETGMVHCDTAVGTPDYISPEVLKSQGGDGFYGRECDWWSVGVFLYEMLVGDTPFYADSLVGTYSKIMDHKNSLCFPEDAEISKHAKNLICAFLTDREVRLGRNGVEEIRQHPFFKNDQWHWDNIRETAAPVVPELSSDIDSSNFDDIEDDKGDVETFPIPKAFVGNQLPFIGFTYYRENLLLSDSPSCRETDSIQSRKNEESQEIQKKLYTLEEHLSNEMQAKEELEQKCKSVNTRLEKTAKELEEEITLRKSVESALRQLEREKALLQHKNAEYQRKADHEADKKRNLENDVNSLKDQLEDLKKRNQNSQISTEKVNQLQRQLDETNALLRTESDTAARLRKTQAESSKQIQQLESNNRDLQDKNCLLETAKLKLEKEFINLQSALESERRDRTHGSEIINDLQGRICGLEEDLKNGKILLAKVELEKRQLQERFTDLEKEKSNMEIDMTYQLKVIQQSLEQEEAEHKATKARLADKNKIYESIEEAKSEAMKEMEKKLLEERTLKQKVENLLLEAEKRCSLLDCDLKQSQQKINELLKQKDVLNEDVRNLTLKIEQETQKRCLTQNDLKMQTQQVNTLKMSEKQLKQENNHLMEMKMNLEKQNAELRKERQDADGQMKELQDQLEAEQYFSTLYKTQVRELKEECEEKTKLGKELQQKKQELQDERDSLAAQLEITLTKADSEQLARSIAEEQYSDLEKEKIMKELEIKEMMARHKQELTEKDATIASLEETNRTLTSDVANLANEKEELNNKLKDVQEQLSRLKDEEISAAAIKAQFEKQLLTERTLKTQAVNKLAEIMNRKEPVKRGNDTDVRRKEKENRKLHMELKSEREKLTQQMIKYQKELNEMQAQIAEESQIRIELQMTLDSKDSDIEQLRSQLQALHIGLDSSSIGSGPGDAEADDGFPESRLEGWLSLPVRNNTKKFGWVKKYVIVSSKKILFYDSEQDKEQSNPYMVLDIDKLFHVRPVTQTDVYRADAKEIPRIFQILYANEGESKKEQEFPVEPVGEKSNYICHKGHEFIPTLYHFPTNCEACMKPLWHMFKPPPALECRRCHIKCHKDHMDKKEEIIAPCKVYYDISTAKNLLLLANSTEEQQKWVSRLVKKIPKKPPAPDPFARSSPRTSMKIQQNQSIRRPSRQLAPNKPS

SMILES | residual activity [%]
CC(C)(C)c1cc(C=C(C#N)C#N)cc(Br)c1O | 115
CC(C)[C@H](CO)Nc1nc(Nc2cccc(Cl)c2)c2ncn(C(C)C)c2n1 | 95
COC(=O)[C@@]1(O)C[C@H]2O[C@]1(C)n1c3ccccc3c3c4c(c5c6ccccc6n2c5c31)C(=O)NC4 | 15
CO[C@H]1[C@@H](OC)C[C@H](C)[C@@H](OC)C2=CC(=O)C=C(NC(=O)/C(C)=C/C=C/[C@H](OC)[C@@H](OC(N)=O)/C(C)=C/[C@@H]1C)C2=O | 106
COc1cc2ncnc(Nc3ccc(OCc4ccccc4)cc3)c2cc1OC | 119
O=S(=O)(NCCNC/C=C/c1ccc(Br)cc1)c1cccc2cnccc12 | 8
O=c1[nH]c2ccccc2n1C1CCN(Cc2ccc(-c3nc4cc5[nH]cnc5cc4nc3-c3ccccc3)cc2)CC1 | 103
COc1cc2nccc(Oc3ccc(NC(=O)Nc4cc(C)on4)c(Cl)c3)c2cc1OC | 76
CCn1cnc2c(Nc3cccc(Cl)c3)nc(N[C@@H]3CCCC[C@@H]3N)nc21 | 78
CCc1nc(-c2ccc(OC)cc2)[nH]c1-c1ccncc1 | 107
C[S+]([O-])c1ccc(-c2nc(-c3ccc(F)cc3)c(-c3ccncc3)[nH]2)cc1 (centres undefined) | 119
O=C1Nc2ccc3ncsc3c2/C1=C/c1c[nH]cn1 | 5
COc1cc(OC)c(/C=C2\C(=O)Nc3ccccc32)c(OC)c1 | 88
O=[N+]([O-])/C=C/c1ccc2c(c1)OCO2 | 99

target: Rho-associated protein kinase 2 (Homo sapiens) (UniProt O75116); conditions: at 10 µM

SMILES | residual activity [%]
CC(C)[C@H](CO)Nc1nc(Nc2cccc(Cl)c2)c2ncn(C(C)C)c2n1 | 76
COC(=O)[C@@]1(O)C[C@H]2O[C@]1(C)n1c3ccccc3c3c4c(c5c6ccccc6n2c5c31)C(=O)NC4 | 2
N/C(=N\[N+](=O)[O-])N/N=C\c1ccc(-c2cccc([N+](=O)[O-])c2)o1 | 98
CO[C@H]1[C@@H](OC)C[C@H](C)[C@@H](OC)C2=CC(=O)C=C(NC(=O)/C(C)=C/C=C/[C@H](OC)[C@@H](OC(N)=O)/C(C)=C/[C@@H]1C)C2=O | 80
COc1cc2ncnc(Nc3ccc(OCc4ccccc4)cc3)c2cc1OC | 97
O=S(=O)(NCCNC/C=C/c1ccc(Br)cc1)c1cccc2cnccc12 | 0
O=c1[nH]c2ccccc2n1C1CCN(Cc2ccc(-c3nc4cc5[nH]cnc5cc4nc3-c3ccccc3)cc2)CC1 | 74
COc1cc2nccc(Oc3ccc(NC(=O)Nc4cc(C)on4)c(Cl)c3)c2cc1OC | 51
CCn1cnc2c(Nc3cccc(Cl)c3)nc(N[C@@H]3CCCC[C@@H]3N)nc21 | 53
CCc1nc(-c2ccc(OC)cc2)[nH]c1-c1ccncc1 | 82
C[S+]([O-])c1ccc(-c2nc(-c3ccc(F)cc3)c(-c3ccncc3)[nH]2)cc1 (centres undefined) | 100
O=C1Nc2ccc3ncsc3c2/C1=C/c1c[nH]cn1 | 1
c1cc(-c2cnn3cc(-c4ccc(OCCN5CCCCC5)cc4)cnc23)ccn1 | 40
COc1cc(OC)c(/C=C2\C(=O)Nc3ccccc32)c(OC)c1 | 92
COc1ccc2c(c[n+](C)c3c4cc5c(cc4ccc23)OCO5)c1OC | 82
O=[N+]([O-])/C=C/c1ccc2c(c1)OCO2 | 79
COc1ccc2c(c1)/C(=C/c1cnc[nH]1)C(=O)N2 | 36

target: Proto-oncogene tyrosine-protein kinase receptor Ret (Homo sapiens) (UniProt P07949); conditions: at 1 µM
Sequence (P07949 whole entry): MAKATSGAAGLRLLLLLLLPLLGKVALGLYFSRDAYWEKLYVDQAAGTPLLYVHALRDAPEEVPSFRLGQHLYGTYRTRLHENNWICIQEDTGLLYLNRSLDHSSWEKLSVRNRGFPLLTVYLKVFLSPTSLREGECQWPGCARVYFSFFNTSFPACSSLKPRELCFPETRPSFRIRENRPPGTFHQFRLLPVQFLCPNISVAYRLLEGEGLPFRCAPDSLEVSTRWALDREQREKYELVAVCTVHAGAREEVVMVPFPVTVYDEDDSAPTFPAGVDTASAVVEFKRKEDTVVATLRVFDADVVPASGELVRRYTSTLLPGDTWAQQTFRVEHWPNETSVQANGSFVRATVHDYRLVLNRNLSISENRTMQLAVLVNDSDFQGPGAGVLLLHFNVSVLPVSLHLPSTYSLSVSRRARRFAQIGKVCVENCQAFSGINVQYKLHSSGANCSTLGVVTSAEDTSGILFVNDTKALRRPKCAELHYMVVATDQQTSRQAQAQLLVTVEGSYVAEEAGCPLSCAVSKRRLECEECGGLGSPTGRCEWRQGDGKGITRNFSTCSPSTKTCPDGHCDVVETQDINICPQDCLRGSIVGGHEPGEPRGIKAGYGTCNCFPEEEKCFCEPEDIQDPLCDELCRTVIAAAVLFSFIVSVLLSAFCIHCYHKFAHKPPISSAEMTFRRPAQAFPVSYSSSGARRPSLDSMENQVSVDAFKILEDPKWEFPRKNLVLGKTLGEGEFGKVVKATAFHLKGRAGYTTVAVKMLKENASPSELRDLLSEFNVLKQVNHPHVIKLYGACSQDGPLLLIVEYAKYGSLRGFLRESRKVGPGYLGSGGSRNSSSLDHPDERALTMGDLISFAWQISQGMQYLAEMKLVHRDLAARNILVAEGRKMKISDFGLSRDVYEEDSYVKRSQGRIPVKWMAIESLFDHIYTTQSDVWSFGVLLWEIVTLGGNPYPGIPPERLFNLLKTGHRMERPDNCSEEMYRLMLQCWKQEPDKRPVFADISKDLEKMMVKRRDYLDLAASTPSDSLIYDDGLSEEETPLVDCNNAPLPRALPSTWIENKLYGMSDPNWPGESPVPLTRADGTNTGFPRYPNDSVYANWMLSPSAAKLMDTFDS

SMILES | residual activity [%]
CC(C)(C)c1cc(C=C(C#N)C#N)cc(Br)c1O | 101
CC(C)[C@H](CO)Nc1nc(Nc2cccc(Cl)c2)c2ncn(C(C)C)c2n1 | 91
COC(=O)[C@@]1(O)C[C@H]2O[C@]1(C)n1c3ccccc3c3c4c(c5c6ccccc6n2c5c31)C(=O)NC4 | 2
O=C1c2ccccc2-c2nc3nnnn3nc21 | 105
COc1cc2ncnc(Nc3ccc(OCc4ccccc4)cc3)c2cc1OC | 75
O=c1[nH]c2ccccc2n1C1CCN(Cc2ccc(-c3nc4cc5[nH]cnc5cc4nc3-c3ccccc3)cc2)CC1 | 99
CCn1cnc2c(Nc3cccc(Cl)c3)nc(N[C@@H]3CCCC[C@@H]3N)nc21 | 61
CCc1nc(-c2ccc(OC)cc2)[nH]c1-c1ccncc1 | 106
O=C1Nc2ccc3ncsc3c2/C1=C/c1c[nH]cn1 | 9
O=C1NC(=O)c2c1c1c3ccccc3n3c1c1c2c2ccccc2n1C1CCC3O1 | 37
c1cc(-c2cnn3cc(-c4ccc(OCCN5CCCCC5)cc4)cnc23)ccn1 | 51
COc1cc(OC)c(/C=C2\C(=O)Nc3ccccc32)c(OC)c1 | 99
COc1ccc2c(c[n+](C)c3c4cc5c(cc4ccc23)OCO5)c1OC | 86
O=[N+]([O-])/C=C/c1ccc2c(c1)OCO2 | 96

— ChEMBL document CHEMBL2218924, “A broad activity screen in support of a chemogenomic map for kinase signalling research and drug discovery” (Biochem J, 2013)
